According to PubChem BioAssay (EPA / NIEHS):
Results filed as inconclusive are left out. Active and inactive are the calls of the source. Rule for the calls, unless noted: active = hit-call score of the fitted dose curve at least 0.9, where 1 is the maximum; inconclusive = response in the unintended direction; inactive = score below 0.9.

Assays:
[1] = ATG_TAL_CIS: Attagene CIS-FACTORIAL HepG2 Assay for human TAL Basal Promoter (AID 2282966; active = hit-call score of the fitted dose curve at least 0.9, where 1 is the maximum; inactive = score below 0.9;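 note: background control endpoint measuring basal TAL promoter reporter mRNA not a specific factor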); conditions: HepG2 Attagene cis-factorial TAL promoter reporter; actives raise or lower the signal
Method in brief: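 Steps: transfect HepG2 with multiple reporter transcription units; dose 24 h; isolate RNA, reverse-transcribe, PCR-amplify, label with 6-FAM, digest with HpaI; resolve by capillary electrophoresis. Bidirectional fitting against DMSO baseline.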

[2] = ATG_TGFb_CIS: Attagene CIS-FACTORIAL HepG2 Assay for human Transforming Growth Factor (TGF) (AID 2282967; active = hit-call score of the fitted dose curve at least 0.9, where 1 is the maximum; inactive = score below 0.9); conditions: HepG2 Attagene CIS TGFb reporter, mRNA transcription; actives raise or lower the signal
Method in brief: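 After a 24-hour incubation with compound, transfected HepG2 cells were lysed for RNA; reporter cDNA was amplified, fluorescently end-labeled and separated by CE. DMSO served as baseline for bidirectional fits.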

[3] = ATG_VDRE_CIS: Attagene CIS-FACTORIAL HepG2 Assay for human Vitamin D Receptor Element (VDRE) (AID 2282968; active = hit-call score of the fitted dose curve at least 0.9, where 1 is the maximum; inactive = score below 0.9); conditions: HepG2 VDRE cis-reporter transcription, actives raise or lower the signal
Method in brief: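 Reporter mRNA induction, quantified by capillary electrophoresis of fluorescently labelled RT-PCR products, was read 24 h after dosing HepG2 cells carrying transiently transfected cis-regulated reporter units; gain or loss relative to DMSO.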

[4] = biological target: Steroid hormone receptor ERR1 (Homo sapiens) (UniProt P11474); test: ATG_ERRa_TRANS: Attagene TRANS-FACTORIAL HepG2 Assay for human Estrogen-Related Receptor alpha (ERRa) (AID 2282971); conditions: HepG2 Attagene TRANS reporter, ERRa transactivation
Method in brief: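 Signal gain relative to DMSO for an ERRa-Gal4 chimeric receptor, read as reporter mRNA by RT-PCR/capillary electrophoresis. Human HepG2 liver cells, transient multiplex reporter transfection, 24 h chemical exposure.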

[5] = biological target: X-box-binding protein 1 (Homo sapiens) (UniProt P17861); test: ATG_Xbp1_CIS: Attagene CIS-FACTORIAL HepG2 Assay for human X-box Binding Protein 1 (XBP1) (AID 2282972; active = hit-call score of the fitted dose curve at least 0.9, where 1 is the maximum; inactive = score below 0.9); conditions: HepG2 XBP1 cis-element reporter, Attagene multiplex; actives raise or lower the signal
Method in brief: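 Fluorescence-labelled cDNA fragments from reporter transcripts, separated by capillary electrophoresis, give the signal. Source: HepG2 cells transfected with promoter-driven reporter units, harvested 24 h post-dose. DMSO served as reference for bidirectional curve fitting.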

[6] = ATG_GAL4_TRANS: Attagene TRANS-FACTORIAL HepG2 Assay for GAL4 (Internal Marker) (AID 2282976); conditions: HepG2 Attagene TRANS GAL4 internal marker reporter
Method in brief: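 Liver HepG2 line bearing multiplexed GAL4-UAS reporter constructs; 24 h chemical treatment. Transcripts were quantified as fluorescent fragments on capillary electrophoresis after RT-PCR and HpaI cut, with activity fitted upward from DMSO.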

[7] = biological target: Glucocorticoid receptor (Homo sapiens) (UniProt P04150); test: ATG_GR_TRANS: Attagene TRANS-FACTORIAL HepG2 Assay for human Glucocorticoid Receptor (GR) (AID 2282978); conditions: HepG2 Attagene TRANS GR reporter, mRNA transcription;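 note: activators score as hits since higher reporter transcript over DMSO is fitted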
Method in brief: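 HepG2 cells transiently transfected with GAL4-UAS reporter units and exogenous GR-Gal4 chimera, dosed 24 h. Reporter mRNA by RT-PCR, FAM labeling, HpaI digest and capillary electrophoresis; gain-of-signal fit versus DMSO.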

[8] = biological target: Bile acid receptor (Homo sapiens) (UniProt Q96RI1); test: ATG_FXR_TRANS: Attagene TRANS-FACTORIAL HepG2 Assay for Farnesoid X Receptor (FXR) (AID 2282979); conditions: HepG2 Attagene TRANS FXR-GAL4 reporter transcription;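 note: hits raise reporter mRNA above DMSO so AC50 marks FXR activation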
Method in brief: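 After 24 h chemical treatment of transfected HepG2 cells, GAL4-UAS reporter transcripts driven by an exogenous FXR-GAL4 fusion were measured by RT-PCR and capillary electrophoresis. Increases over DMSO were fitted.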

[9] = biological target: Oxysterols receptor LXR-alpha (Homo sapiens) (UniProt Q13133); test: ATG_LXRa_TRANS: Attagene TRANS-FACTORIAL HepG2 Assay for human Liver X Receptor alpha (LXRa) (AID 2282980); conditions: HepG2 Attagene TRANS reporter, LXRa transactivation
Method in brief: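 In this multiplexed TRANS system, compounds act on HepG2 cells carrying GAL4-UAS reporter units and a receptor-GAL4 fusion for 24 h. Induced reporter RNA is amplified, fluorescently labelled and sized by capillary electrophoresis, with DMSO as baseline.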

[10] = biological target: Oxysterols receptor LXR-beta (Homo sapiens) (UniProt P55055); test: ATG_LXRb_TRANS: Attagene TRANS-FACTORIAL HepG2 Assay for human Liver X Receptor beta (LXRb) (AID 2282981); conditions: HepG2 Attagene TRANS GAL4-LXRb reporter, mRNA
Method in brief: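 Transient transfection HepG2 (multiplexed RTUs, GAL4-UAS); NR-Gal4 chimera; 24 h exposure; RNA → RT-PCR → 6-FAM primer extension → HpaI → CE; increase vs DMSO.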

[11] = biological target: Hepatocyte nuclear factor 4-alpha (Homo sapiens) (UniProt P41235); test: ATG_HNF4a_TRANS: Attagene TRANS-FACTORIAL HepG2 Assay for human Hepatocyte Nuclear Factor 4 alpha (HNF4a) (AID 2282982); conditions: HepG2 HNF4a transactivation reporter, mRNA readout
Method in brief: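 Readout is fluorescent reporter-transcript fragments resolved by capillary electrophoresis after RT-PCR from HepG2 cells dosed for 24 h. Cells carried transfected GAL4-UAS reporter constructs measuring exogenous NR-GAL4 chimera activity; DMSO served as baseline.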

[12] = ATG_M_06_TRANS: Attagene TRANS-FACTORIAL HepG2 Assay for M06 Transcription Factor (Internal Marker) (AID 2282983); conditions: HepG2 Attagene TRANS M06 internal marker reporter;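 note: reporter transcript level by RT-PCR then capillary electrophoresis fluorescence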
Method in brief: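 Internal-marker background readout from a multiplexed TRANS reporter system in HepG2; 24 h dosing; mRNA induction quantified by RT-PCR plus capillary electrophoresis fluorescence; DMSO as negative control and baseline.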

[13] = ATG_M_32_TRANS: Attagene TRANS-FACTORIAL HepG2 Assay for M32 Transcription Factor (Internal Marker) (AID 2282984); conditions: HepG2 Attagene TRANS M32 internal marker reporter;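 note: transcript level of a background control reporter unit measured by RT-PCR and capillary electrophoresis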
Method in brief: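 Measures reporter mRNA induction in human HepG2 liver cells after 24 h chemical treatment. Transcripts from transiently transfected GAL4-UAS reporter units are amplified, fluorescently labelled and sized by capillary electrophoresis; gain of signal relative to DMSO.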

[14] = biological target: Transcriptional activator Myb (Homo sapiens) (UniProt P10242); test: ATG_Myb_CIS: Attagene CIS-FACTORIAL HepG2 Assay for human Myeloblastosis (Myb) Proto-Oncogene Transcription Factor (AID 2282986; active = hit-call score of the fitted dose curve at least 0.9, where 1 is the maximum; inactive = score below 0.9); conditions: HepG2 Attagene CIS-FACTORIAL Myb reporter transcription; actives raise or lower the signal
Method in brief: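 Transiently transfected HepG2 cells carrying a multiplexed cis-promoter reporter set report endogenous Myb activity after 24 h compound exposure. Reporter mRNA is read by RT-PCR with capillary electrophoresis of fluorescent products, fitted bidirectionally against DMSO.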

[15] = biological target: Nuclear respiratory factor 1 (Homo sapiens) (UniProt Q16656); test: ATG_NRF1_CIS: Attagene CIS-FACTORIAL HepG2 Assay for human Nuclear Respiratory Factor 1 (NRF1) Orphan Gene (AID 2282987; active = hit-call score of the fitted dose curve at least 0.9, where 1 is the maximum; inactive = score below 0.9); conditions: HepG2 NRF1 cis-element reporter, Attagene multiplex; actives raise or lower the signal
Method in brief: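 HepG2 cells transiently transfected with multiple cis-regulated reporter units, exposed 24 h. Reporter mRNAs measured by RT-PCR, fluorescent labelling, HpaI digestion and capillary electrophoresis; bidirectional fitting against DMSO.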

[16] = ATG_M_19_TRANS: Attagene TRANS-FACTORIAL HepG2 Assay for M19 Transcription Factor (Internal Marker) (AID 2282974); conditions: HepG2 Attagene TRANS-FACTORIAL M19 internal marker reporter
Method in brief: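 HepG2 transiently transfected with GAL4-UAS multiplex reporter constructs, exposed 24 h; reporter RNA quantified by RT-PCR, 6-FAM labeling, HpaI digestion and capillary electrophoresis; internal background marker fitted upward versus DMSO.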

[17] = biological target: Nuclear receptor subfamily 4 group A member 2 (Homo sapiens) (UniProt P43354); test: ATG_NURR1_TRANS: Attagene TRANS-FACTORIAL HepG2 Assay for human Nuclear Receptor Related Protein 1 (NURR1) (AID 2282985); conditions: HepG2 Attagene TRANS reporter, mRNA readout
Method in brief: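 Transient transfection of HepG2, human liver cells, with multiple GAL4-UAS reporter transcription units. Cells dosed 24 h, RNA isolated, reverse-transcribed, PCR-amplified, FAM-labelled, HpaI-digested, sized by capillary electrophoresis. DMSO served as negative control.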

[18] = biological target: Estrogen-related receptor gamma (Homo sapiens) (UniProt P62508); test: ATG_ERRg_TRANS: Attagene TRANS-FACTORIAL HepG2 Assay for human Estrogen-Related Receptor gamma (ERRg) (AID 2282977); conditions: HepG2 Attagene TRANS reporter, ERRg transactivation;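 note: hits increase reporter signal over DMSO so potencies reflect activators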
Method in brief: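 HepG2 cells transiently transfected with multiplexed GAL4-UAS reporter units driven by chimeric NR-Gal4 proteins; 24 h exposure. Reporter mRNA quantified by RT-PCR, fluorescent labelling, HpaI digestion and capillary electrophoresis; gain of signal vs DMSO.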

[19] = biological target: Estrogen receptor (Homo sapiens) (UniProt P03372); test: ATG_ERa_TRANS: Attagene TRANS-FACTORIAL HepG2 Assay for human Estrogen Receptor alpha (ERa) (AID 2282970); conditions: HepG2 Attagene TRANS ERa GAL4 reporter, mRNA
Method in brief: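 Multiplexed cell-based reporter format in HepG2: chimeric ERa-Gal4 protein drives GAL4-UAS reporter transcription. Fluorescent reporter mRNA quantified by capillary electrophoresis 24 hours after dosing; endpoint fitted as signal gain against DMSO.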

Measured: outcome

Sequence of Nuclear receptor subfamily 4 group A member 2 (Homo sapiens) (P43354 whole entry, looked up, the tested form may be a part): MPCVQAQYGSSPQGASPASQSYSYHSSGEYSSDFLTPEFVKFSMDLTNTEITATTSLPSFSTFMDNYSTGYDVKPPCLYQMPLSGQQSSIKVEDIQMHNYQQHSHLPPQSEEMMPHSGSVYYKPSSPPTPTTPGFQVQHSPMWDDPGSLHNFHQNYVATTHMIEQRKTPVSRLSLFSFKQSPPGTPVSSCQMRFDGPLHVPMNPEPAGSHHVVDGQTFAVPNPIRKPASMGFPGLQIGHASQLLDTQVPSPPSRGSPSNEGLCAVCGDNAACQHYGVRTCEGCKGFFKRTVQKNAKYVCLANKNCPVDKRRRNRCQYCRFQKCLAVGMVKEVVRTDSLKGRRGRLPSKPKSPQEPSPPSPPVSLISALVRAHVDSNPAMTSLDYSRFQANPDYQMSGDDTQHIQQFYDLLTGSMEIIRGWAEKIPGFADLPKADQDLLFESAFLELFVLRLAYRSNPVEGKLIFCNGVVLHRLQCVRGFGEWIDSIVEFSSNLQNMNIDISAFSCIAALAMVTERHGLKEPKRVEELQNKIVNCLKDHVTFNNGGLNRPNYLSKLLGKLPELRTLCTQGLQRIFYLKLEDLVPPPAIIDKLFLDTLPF
Sequence of Nuclear respiratory factor 1 (Homo sapiens) (Q16656 whole entry, looked up): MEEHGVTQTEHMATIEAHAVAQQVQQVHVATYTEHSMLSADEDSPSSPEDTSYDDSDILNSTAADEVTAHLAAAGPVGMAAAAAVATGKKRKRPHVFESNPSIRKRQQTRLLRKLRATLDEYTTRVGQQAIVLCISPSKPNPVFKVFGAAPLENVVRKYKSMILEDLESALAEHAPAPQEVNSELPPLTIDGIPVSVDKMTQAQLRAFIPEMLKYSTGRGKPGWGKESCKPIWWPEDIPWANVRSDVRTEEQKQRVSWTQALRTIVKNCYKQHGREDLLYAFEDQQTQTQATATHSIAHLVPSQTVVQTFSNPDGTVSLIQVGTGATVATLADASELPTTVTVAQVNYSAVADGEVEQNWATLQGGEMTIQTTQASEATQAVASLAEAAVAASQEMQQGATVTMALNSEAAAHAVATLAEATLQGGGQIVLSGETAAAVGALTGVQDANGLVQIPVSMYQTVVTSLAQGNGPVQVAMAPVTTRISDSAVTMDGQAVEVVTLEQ
Sequence of Glucocorticoid receptor (Homo sapiens) (P04150 whole entry, looked up, the tested form may be a part): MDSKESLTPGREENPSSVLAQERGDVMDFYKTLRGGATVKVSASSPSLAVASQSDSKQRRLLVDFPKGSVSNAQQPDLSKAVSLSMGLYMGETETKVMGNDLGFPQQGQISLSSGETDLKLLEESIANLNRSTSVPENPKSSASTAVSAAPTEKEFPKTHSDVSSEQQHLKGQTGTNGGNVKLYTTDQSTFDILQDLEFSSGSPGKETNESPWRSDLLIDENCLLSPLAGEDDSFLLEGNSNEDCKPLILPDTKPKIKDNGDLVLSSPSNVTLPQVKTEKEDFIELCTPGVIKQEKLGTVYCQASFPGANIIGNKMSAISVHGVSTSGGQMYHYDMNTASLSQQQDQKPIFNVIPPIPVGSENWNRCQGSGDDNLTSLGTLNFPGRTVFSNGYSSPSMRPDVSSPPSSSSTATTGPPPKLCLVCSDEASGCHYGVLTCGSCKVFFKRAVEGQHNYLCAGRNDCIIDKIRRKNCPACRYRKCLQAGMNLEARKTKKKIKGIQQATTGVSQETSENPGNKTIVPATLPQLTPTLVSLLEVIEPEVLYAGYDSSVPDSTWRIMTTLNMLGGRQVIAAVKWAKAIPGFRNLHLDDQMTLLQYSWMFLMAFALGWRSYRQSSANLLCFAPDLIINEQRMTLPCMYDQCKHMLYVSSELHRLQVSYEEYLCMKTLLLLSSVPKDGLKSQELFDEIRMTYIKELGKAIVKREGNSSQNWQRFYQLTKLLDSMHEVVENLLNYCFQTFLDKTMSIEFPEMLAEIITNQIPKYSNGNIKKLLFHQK
Sequence of Hepatocyte nuclear factor 4-alpha (Homo sapiens) (P41235 whole entry, looked up, the tested form may be a part): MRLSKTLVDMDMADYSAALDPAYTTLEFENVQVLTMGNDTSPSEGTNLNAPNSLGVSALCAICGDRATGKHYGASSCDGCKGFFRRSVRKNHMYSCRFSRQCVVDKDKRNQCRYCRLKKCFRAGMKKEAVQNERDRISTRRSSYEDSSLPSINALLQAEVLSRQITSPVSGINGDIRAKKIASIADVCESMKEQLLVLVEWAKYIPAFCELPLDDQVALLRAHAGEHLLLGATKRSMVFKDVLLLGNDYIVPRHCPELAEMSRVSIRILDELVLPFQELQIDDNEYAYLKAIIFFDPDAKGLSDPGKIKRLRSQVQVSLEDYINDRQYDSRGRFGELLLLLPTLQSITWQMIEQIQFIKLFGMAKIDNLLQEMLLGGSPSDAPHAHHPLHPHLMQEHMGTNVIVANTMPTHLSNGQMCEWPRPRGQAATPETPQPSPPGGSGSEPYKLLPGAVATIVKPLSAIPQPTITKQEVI
Sequence of Steroid hormone receptor ERR1 (Homo sapiens) (P11474 whole entry, looked up, the tested form may be a part): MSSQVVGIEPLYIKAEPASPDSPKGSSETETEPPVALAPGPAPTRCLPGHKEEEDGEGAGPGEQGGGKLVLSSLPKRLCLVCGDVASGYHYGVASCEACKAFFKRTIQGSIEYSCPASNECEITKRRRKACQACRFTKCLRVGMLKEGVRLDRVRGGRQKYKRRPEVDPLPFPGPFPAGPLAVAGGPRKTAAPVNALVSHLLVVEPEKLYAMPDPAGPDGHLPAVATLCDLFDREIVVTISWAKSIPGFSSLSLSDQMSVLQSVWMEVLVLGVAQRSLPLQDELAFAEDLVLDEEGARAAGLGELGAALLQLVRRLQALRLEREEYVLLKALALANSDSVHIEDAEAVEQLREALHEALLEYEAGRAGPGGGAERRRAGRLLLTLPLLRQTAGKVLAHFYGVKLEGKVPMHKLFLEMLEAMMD
Sequence of Transcriptional activator Myb (Homo sapiens) (P10242 whole entry, looked up): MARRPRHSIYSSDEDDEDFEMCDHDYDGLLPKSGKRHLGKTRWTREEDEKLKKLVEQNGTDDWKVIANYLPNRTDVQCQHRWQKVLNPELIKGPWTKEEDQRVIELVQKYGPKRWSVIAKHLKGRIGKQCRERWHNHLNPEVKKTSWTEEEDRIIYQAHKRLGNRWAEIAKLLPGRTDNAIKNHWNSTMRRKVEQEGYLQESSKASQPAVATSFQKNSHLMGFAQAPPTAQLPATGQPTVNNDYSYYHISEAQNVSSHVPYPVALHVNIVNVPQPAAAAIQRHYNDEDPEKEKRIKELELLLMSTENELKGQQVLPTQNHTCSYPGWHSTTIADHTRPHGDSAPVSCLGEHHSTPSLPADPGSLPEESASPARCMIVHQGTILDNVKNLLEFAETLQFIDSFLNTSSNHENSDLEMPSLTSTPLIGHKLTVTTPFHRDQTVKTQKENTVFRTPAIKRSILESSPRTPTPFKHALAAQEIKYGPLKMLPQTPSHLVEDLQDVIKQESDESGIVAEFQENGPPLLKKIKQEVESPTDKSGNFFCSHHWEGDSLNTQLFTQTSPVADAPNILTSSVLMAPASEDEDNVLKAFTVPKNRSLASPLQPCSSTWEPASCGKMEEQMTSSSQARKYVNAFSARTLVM
Sequence of Oxysterols receptor LXR-beta (Homo sapiens) (P55055 whole entry, looked up, the tested form may be a part): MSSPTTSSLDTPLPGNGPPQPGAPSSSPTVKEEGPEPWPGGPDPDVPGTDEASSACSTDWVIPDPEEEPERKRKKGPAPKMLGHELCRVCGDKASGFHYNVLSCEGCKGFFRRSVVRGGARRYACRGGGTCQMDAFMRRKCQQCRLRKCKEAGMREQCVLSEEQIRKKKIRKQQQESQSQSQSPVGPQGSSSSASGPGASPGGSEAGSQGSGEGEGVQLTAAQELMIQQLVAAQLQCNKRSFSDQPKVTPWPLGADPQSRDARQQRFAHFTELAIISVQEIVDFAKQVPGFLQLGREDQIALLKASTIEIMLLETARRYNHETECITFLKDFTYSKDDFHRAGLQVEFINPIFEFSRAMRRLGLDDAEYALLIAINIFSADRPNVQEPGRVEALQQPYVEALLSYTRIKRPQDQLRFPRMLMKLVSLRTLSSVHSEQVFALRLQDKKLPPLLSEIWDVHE
Sequence of X-box-binding protein 1 (Homo sapiens) (P17861 whole entry, looked up, the tested form may be a part): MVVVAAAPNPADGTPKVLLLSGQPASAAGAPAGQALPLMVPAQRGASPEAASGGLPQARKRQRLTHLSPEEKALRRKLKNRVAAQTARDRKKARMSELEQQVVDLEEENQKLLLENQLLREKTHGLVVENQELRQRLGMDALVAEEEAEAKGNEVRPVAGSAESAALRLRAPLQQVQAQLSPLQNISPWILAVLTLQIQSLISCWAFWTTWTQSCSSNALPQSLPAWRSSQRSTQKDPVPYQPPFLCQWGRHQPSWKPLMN
Sequence of Oxysterols receptor LXR-alpha (Homo sapiens) (Q13133 whole entry, looked up, the tested form may be a part): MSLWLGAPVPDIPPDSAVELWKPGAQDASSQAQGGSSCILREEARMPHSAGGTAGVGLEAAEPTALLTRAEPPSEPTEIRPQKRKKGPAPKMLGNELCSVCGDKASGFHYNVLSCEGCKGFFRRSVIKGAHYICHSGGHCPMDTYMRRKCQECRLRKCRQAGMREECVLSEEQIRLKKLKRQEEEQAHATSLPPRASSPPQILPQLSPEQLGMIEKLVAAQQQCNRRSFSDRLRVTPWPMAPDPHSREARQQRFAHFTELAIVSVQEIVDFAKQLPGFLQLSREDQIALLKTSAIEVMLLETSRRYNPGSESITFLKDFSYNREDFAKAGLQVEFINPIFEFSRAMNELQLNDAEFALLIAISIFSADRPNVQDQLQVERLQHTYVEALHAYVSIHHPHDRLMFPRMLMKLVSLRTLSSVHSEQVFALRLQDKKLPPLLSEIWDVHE

CC(C)(C#N)c1cc(Cn2cncn2)cc(C(C)(C)C#N)c1
not listed: [16] | [17] | [18] | [19]
inactive: all other assays above

CC(C)(CO)[N+](=O)[O-]
not listed: [4] | [8] | [12] | [18] | [19]
inactive: all other assays above

N#Cc1ccccc1
not listed: [8] | [9] | [10] | [16] | [19]
inactive: all other assays above

CCCC(=O)OCCC(C)CCC=C(C)C (stereo not drawn)
not listed: [6] | [7] | [8] | [9] | [10] | [12] | [17] | [19]
inactive: all other assays above

O=CCCc1ccccc1
not listed: [6] | [8] | [10] | [11] | [17] | [18] | [19]
inactive: all other assays above

CCCCCCCCC=O
not listed: [7] | [8] | [13] | [16] | [17] | [18] | [19]
inactive: all other assays above

C=C(C)C(=O)O
not listed: [4] | [8] | [11] | [12] | [15] | [18] | [19]
inactive: all other assays above

CC(C)(C)C(=O)c1ccccc1
inactive: [1] | [2] | [3] | [19] | [5] | [11] | [14] | [15]

CC(O)C(C)O (stereo not drawn)
not listed: [4] | [8] | [12] | [13] | [18] | [19]
inactive: all other assays above

O=C(OCc1ccccc1)C(=O)OCc1ccccc1
not listed: [4] | [6] | [7] | [8] | [16] | [17] | [18]
inactive: all other assays above
